Measurements as given in PubChem BioAssay AID1053124 (Broad Institute, 2014).
Entries with a potency or affinity are not part of this list. Calls of active or inactive are those of the source.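 The calls were made as follows: active = cell killing whose fitted half-effect concentration is at most twice the top valid dose tested; inconclusive = flat curve with 30 to 70% killing, or a poor fit; inactive = effect in the rising direction, plus the rest.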

Assay: viability loss in A549 lung cells – cell-based, ATP luminescence, cherry-pick, set 2, cytotoxicity control, dose response (AID 1053124)
Conditions: ATP luminescence (CellTiter-Glo), 72 h; series mostly up to 26 µM

| Compound | outcome |
| --- | --- |
| O=c1[nH]c2ccccc2nc1/C=C/c1ccccc1 | inactive |
| CCC(C)NC(=S)N1CCN(Cc2ccc3c(c2)OCO3)CC1 (centres undefined) | inactive |
| N#Cc1c2ccc(O)cc2n2ccccc12 | inactive |
| COC(=O)C1=CN(Cc2ccc(OC)c(OC)c2)C=C(C(=O)OC)C1c1cccc(F)c1 | inactive |
| Cc1c(C(=O)NCc2ccc(Cl)c(Cl)c2)sc(=O)n1Cc1cccc(F)c1 | inactive |
| CC(=O)c1sc(N/N=C\c2ccc(N(C)C)cc2)nc1C | inactive |
| CC(=O)Oc1ccc2cc(-c3nc4ccccc4n3C)c(=O)oc2c1 | inactive |
| CC1CCCCC1NC(=O)CN1C(=O)c2cccc(N)c2C1=O (centres undefined) | inactive |
| COc1ccc(NC(=O)C2CCC(CNS(=O)(=O)c3cccs3)CC2)cc1 (centres undefined) | inactive |
| CC(C)N1CCc2c(sc(NC(=O)Cc3ccccc3)c2C#N)C1 | inactive |
| CCOC(=O)C1CCCN(CCCc2ccccc2)C1 (centres undefined) | inactive |
| CCN(CC)CCNC(=O)c1sc2nc(-c3ccccc3)cn2c1C | inactive |
| O=[N+]([O-])c1cccc(-c2n[nH]c(=S)n2-c2ccc(Br)cc2)c1 | inactive |
| COc1cc(C(=O)OCC(C)=O)cc(NC(=O)c2ccco2)c1OC | inactive |
| COc1ccc(C2C3=C(CCCC3=O)N(CC(=O)O)C3=C2C(=O)CCC3)cc1 | inactive |
| C#CCOc1ccc(C2C(C#N)=C(N)Oc3cc(O)ccc32)cc1 (centres undefined) | inactive |
| COc1ccccc1N1CCN(C2CCC(C)CC2)CC1 (centres undefined) | inactive |
| CCOC(=O)c1c(C)n(C)c2ccc(OCC(O)CN3CCC(C)CC3)cc12 (centres undefined) | inactive |
| CCc1ccccc1S(=O)(=O)Cc1ccc(C(=O)N2CCN(c3ccccc3OC)CC2)o1 | inactive |
| COc1ccc(S(=O)(=O)Cc2ccc(C(=O)N3CCN(Cc4ccccc4)CC3)o2)cc1 | inactive |

| Compound | outcome |
| --- | --- |
| COc1ccccc1/C=N/Nc1nc(C)cc(=O)[nH]1 | inactive |
| CCCOc1c(Br)cc(C2C3=C(CCCC3=O)N(C)C3=C2C(=O)CCC3)cc1OC | inactive |
| O=C(O)[C@@H]1CCCN1S(=O)(=O)c1cccc(S(=O)(=O)N2CCC[C@H]2C(=O)O)c1 | inactive |
| O=C(O)C1=CC[C@@H](c2ccc(Cl)cc2)N(S(=O)(=O)c2ccc(Cl)cc2)[C@H]1c1ccc(F)cc1 | inactive |
| CCn1c(=NC(=O)CSC(C)=O)sc2cc(OC)ccc21 | inactive |
| Cc1cc(-c2ccccc2)c2ccc(NC(=O)C(C)(C)C)nc2n1 | inactive |
| CCOC(=O)C1=CN(CC2CCCO2)C=C(C(=O)OCC)C1c1ccccc1C(F)(F)F (centres undefined) | inactive |
| O=C(CCc1c[nH]c2ccccc12)OCC(=O)c1ccccc1 | inactive |
| Cc1ccc2nc3c(cc(C(=O)NCc4ccccc4)c(=N)n3CCCn3ccnc3)c(=O)n2c1 | inactive |
| Cc1ccc(-n2nnnc2CNC(=O)C(=O)c2c[nH]c3ccccc23)cc1C | inactive |
| O=C(NCc1ccc(F)cc1)C1CCCN1C(=O)Nc1cccc(F)c1 (centres undefined) | inactive |
| CCOc1ccc(C2C(C#N)=C(N)Oc3cc(O)ccc32)cc1OCC (centres undefined) | inactive |
| CCCN1CCc2c(sc(NC(=O)C3CCN(S(=O)(=O)c4cccs4)CC3)c2C(N)=O)C1 | inactive |
| Cn1cc(C(c2ccccc2OCC(=O)O)c2cn(C)c3ccccc23)c2ccccc21 | inactive |
| CC(C)CCn1c(CN2CC(C)OC(C)C2)nc2c1c(=O)n(C)c(=O)n2C (centres undefined) | inactive |
| Cc1ccc(S(=O)(=O)CCC(=O)OCC(=O)Nc2cccc(S(=O)(=O)N3CCCCC3)c2)cc1 | inactive |
| O=C(c1ccc(F)cc1)C1CCN(C(=O)Nc2ccccc2Cl)CC1 | inactive |
| CSC1=NSC2=NC(=O)/C(=C/c3coc4ccc(O)cc4c3=O)C(=N)N12 | inactive |
| COc1ccc(Cn2nnnc2C(CC(C)C)N2CCC(C(N)=O)CC2)cc1 (centres undefined) | inactive |
